# Records with an inconclusive call do not appear. The source made the active and inactive calls. Calls follow the shape of the dose curve; as a rule, active = well fitted curve in the direction sought with a large enough effect; inconclusive = small, poorly fitted or top-dose-only effect, or another doubt; inactive = no such curve, though single readings can be large; an effect the other way counts as inactive or inconclusive.
# Test system: not listed separately
# Assay: Inducers of the Endoplasmic Reticulum Stress Response (ERSR) in human glioma: Validation (AID 504836); also: 0% is about no effect
# Details: human glioma cells, ER stress response reporter; series mostly up to 38.3 µM; activation: at the top concentration
# How it was run: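 Stably transfected U87-MG glioma cells carrying a GRP78-based luciferase sensor; 16 h compound incubation. Luminescence end-point read 10 min after Bright-Glo addition at room temperature.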
row,Structure (SMILES),activation
1,CNC(=O)Oc1ccc2c(c1)[C@]1(C)CCN(C)[C@@H]1N2C,-1.03% (inactive)
2,CC[C@H]1CN2CCc3cc(OC)c(OC)cc3[C@@H]2C[C@@H]1C[C@H]1NCCc2cc(OC)c(OC)cc21,-7.34% (inactive)
3,CN(C)CC[C@@H](c1ccc(Cl)cc1)c1ccccn1,-1.1% (inactive)
4,Cc1[nH]c(=O)c(C#N)cc1-c1ccc2nccn2c1,-3.49% (inactive)
5,COC(=O)C1=C(C)NC(C)=C(C(=O)OC)C1c1ccccc1[N+](=O)[O-],-4.43% (inactive)
6,NC(N)=NC(=O)c1nc(Cl)c(N)nc1N,1% (inactive)
7,CCCOc1ccccc1-c1nc2n[nH]nc2c(=O)[nH]1,-3.22% (inactive)
8,CCNC(=O)N1CCN(CCCC(c2ccc(F)cc2)c2ccc(F)cc2)CC1,2.1% (inactive)
9,CC(=O)[C@@]1(O)CC[C@H]2[C@@H]3CCC4=CC(=O)CC[C@]4(C)[C@H]3CC[C@@]21C,-0.676% (inactive)
10,CCCCNc1ccc(C(=O)OCCN(C)C)cc1,0.945% (inactive)
11,CCCN(CCC)C(=O)C(CCC(=O)O)NC(=O)c1ccccc1 (stereo not drawn),1.66% (inactive)
12,Oc1ccc(O)cc1,3.38% (inactive)
13,C=CCc1ccccc1OCC(O)CNC(C)C (stereo not drawn),-1.18% (inactive)

# Target: Ubiquitin carboxyl-terminal hydrolase 1 (Homo sapiens) (UniProt O94782)
# Sequence (O94782 whole entry, looked up): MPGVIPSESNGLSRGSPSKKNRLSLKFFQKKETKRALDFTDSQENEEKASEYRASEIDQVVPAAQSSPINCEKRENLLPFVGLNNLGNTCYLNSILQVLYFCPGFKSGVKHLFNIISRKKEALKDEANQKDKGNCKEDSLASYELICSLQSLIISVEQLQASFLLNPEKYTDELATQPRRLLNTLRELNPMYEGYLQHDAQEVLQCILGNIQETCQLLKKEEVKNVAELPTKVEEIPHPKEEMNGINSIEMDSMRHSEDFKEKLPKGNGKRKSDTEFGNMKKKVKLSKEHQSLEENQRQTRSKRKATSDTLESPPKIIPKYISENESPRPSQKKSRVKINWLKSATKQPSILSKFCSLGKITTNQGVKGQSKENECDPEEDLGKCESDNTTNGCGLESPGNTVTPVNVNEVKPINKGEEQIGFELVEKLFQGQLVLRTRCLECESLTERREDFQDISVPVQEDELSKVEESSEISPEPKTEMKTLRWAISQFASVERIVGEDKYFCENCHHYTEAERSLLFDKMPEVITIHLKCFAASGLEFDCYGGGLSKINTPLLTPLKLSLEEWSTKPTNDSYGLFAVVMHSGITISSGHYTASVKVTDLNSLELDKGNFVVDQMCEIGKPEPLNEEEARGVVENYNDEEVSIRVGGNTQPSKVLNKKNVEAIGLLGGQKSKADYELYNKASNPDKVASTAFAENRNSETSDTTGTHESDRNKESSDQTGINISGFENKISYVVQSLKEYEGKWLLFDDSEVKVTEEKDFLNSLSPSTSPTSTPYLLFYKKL
# Assay: Inhibitors of USP1/UAF1: Pilot qHTS (AID 504865); also: nearly all actives have a fitted effect of over 35% in size; also: potency is read from the fitted curve at half-maximal effect;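 as to activity change, negative = inhibition: rhodamine fluorescence freed from ubiquitin-rhodamine substrate followed over time; top concentration of the series differs between compounds; % is scaled to controls: 0 for no effect and ±100 for the full control effect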
# Details: purified USP1/UAF1, Ub-rhodamine cleavage fluorescence; series mostly up to 114 µM; activity change, negative = inhibition: at the top concentration
# How it was run: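 1nM USP1/UAF1 + cpd, 15 min RT; start w/ Ub-Rho 150nM final; kinetic FL 480/540 nm, 6 reads q60 s. Buffer 50mM HEPES pH 7.8, 0.5mM EDTA, 1mM TCEP, 0.01% Tween-20, 0.1 mg/ml BSA.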
Structure (SMILES),Potency,"activity change, negative = inhibition"
CNC(=O)Oc1ccc2c(c1)[C@]1(C)CCN(C)[C@@H]1N2C,inactive,
CCC1(CC)C(=O)NC(=O)NC1=O,,-2.14% (inactive)
CC[C@H]1CN2CCc3cc(OC)c(OC)cc3[C@@H]2C[C@@H]1C[C@H]1NCCc2cc(OC)c(OC)cc21,,-1.56% (inactive)
CN(C)C(=O)Oc1cc(OC(=O)N(C)C)cc(C(O)CNC(C)(C)C)c1 (stereo not drawn),,-3.95% (inactive)
CC(C)C(Br)C(=O)NC(N)=O (stereo not drawn),,1.73% (inactive)
COP(=O)(OC)C(O)C(Cl)(Cl)Cl (stereo not drawn),,7.96% (inactive)
C[C@]12C=CC(=O)C=C1CC[C@@H]1[C@@H]2CC[C@@]2(C)[C@H]1CC[C@]2(C)O,,-2.77% (inactive)
CC(C)(C)OC(=O)c1ncn2c1[C@@H]1CCCN1C(=O)c1c(Br)cccc1-2,,-4.67% (inactive)
CCN(CC)C(C)C(=O)c1ccccc1 (stereo not drawn),,-7.05% (inactive)
Clc1ccc(C(OCCN2CCCCC2)c2ccccc2)cc1 (stereo not drawn),,-10.2% (inactive)
CC(C)NCC(O)c1ccc(N)c(C#N)c1 (stereo not drawn),,-4.02% (inactive)
COC(=O)C1=C(C)NC(C)=C(C(=O)OC)C1c1ccccc1[N+](=O)[O-],inactive,
CC(C)(O)C(Cl)(Cl)Cl,,-4.62% (inactive)
CN1C[C@@H](NS(=O)(=O)N(C)C)C[C@@H]2c3cccc4c3c(cn4C)C[C@H]21,,-8.11% (inactive)
CCN1CCCC(OC(=O)C(c2ccccc2)c2ccccc2)C1 (stereo not drawn),,-12.1% (inactive)
CN(C)CC/C=C1\c2ccccc2Sc2ccc(Cl)cc21,inactive,
NCc1cccnc1,,-1.34% (inactive)
CC(C)[N+](C)(CCC(C(N)=O)(c1ccccc1)c1ccccc1)C(C)C,inactive,
COc1ccc(CN2CCNCC2)c(OC)c1OC,,-1.3% [at 54.9 µM] (inactive)
C[C@]12CC[C@H]3[C@@H](CC=C4C[C@@H](O)CC[C@@]43C)[C@@H]1CC[C@@H]2O,,0.778% (inactive)
Cc1ncc2n1-c1ccc(Cl)cc1C(c1ccccc1F)=NC2,,-7.63% (inactive)
OC(c1ccccc1)(c1ccccc1)C1CCNCC1,,3.61% [at 54.9 µM] (inactive)
O=C(CCCN1CCC(n2c(=O)[nH]c3ccccc32)CC1)c1ccc(F)cc1,,3.88% [at 54.9 µM] (inactive)
OC(O)C(Cl)(Cl)Cl,,-3.14% (inactive)
CCCC(C)C1(CC)C(=O)N=C(S)NC1=O (stereo not drawn),,-11.6% (inactive)
CCCCCCCCCCCCCCCC[n+]1ccccc1,20 µM (active),
NC(=O)OCCCc1ccccc1,,2.19% (inactive)
C[C@H](N)[C@H](O)c1ccc(O)c(O)c1,,-7.32% [at 54.9 µM] (inactive)
CN1C[C@H](C(=O)N[C@]2(C)O[C@@]3(O)[C@@H]4CCCN4C(=O)[C@H](Cc4ccccc4)N3C2=O)C[C@@H]2c3cccc4[nH]cc(c34)C[C@H]21,,-7.89% (inactive)
C=CCOC(Cn1ccnc1)c1ccc(Cl)cc1Cl (stereo not drawn),,-6.91% (inactive)

# Reference: PubChem BioAssay (NCATS)
